Source: PubChem
Shown are actives, neighbours in structure and some others; about 1.4% of the full set was active somewhere.
TPT1 inh = inhibitors of Candida albicans tRNA 2'-phosphotransferase TPT1 | recombinant caTPT1, FP RNA substrate dephosphorylation | 300,000 tested, 0.81% active | AID 1962 | inhibition, % at 5 µM;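 active means inhibition above the mean of all tested compounds plus 3 SD, set per screening campaign, cut at about 24% in these data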;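 further: plate controls were DMSO alone for no effect and ferristatin control at 100 nM for full effect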
IDE act = IDE (human) activation, cell-based. activation, % at 5.96 µM. 340,000 tested, 0.073% active. HEK cells, FAbeta-B cleavage, fluorescence polarization; 0% vehicle, 100% cell-free pure enzyme wells;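 active means activation above the mean of all tested compounds plus 3 SD, set per screening campaign, cut at about 17% in these data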
IDE inh = inhibitors of human insulin-degrading enzyme in cells. AID 434962. inhibition, % at 5.59 µM. HEK cells, FAbetaB cleavage, fluorescence polarization. P14735. 320,000 tested, 0.41% active;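 active means percent inhibition above the average of all tested compounds plus 3 SD, set per screening campaign, cut at about 16% in these data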;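 further: IDE supplied by intact live HEK cells; FP after avidin binding of uncleaved biotin substrate so inhibition keeps polarization high; 0% = DMSO wells and 100% = 60 µM reference IDE inhibitor Ii1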
CRFBP-R2 agonist = agonists of human CRF-binding protein/CRF-R2 receptor complex; HEK293 CRF-R2/CRF-BP, calcium dye fluorescence (FLIPR); percent of saturating CRF peptide response; activation, % at 13.2 µM; 350,000 tested, 0.46% active; AID 588473;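 active means activation of at least 50%, plus an integration ratio under a set limit after plate pattern correction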;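 further: plate controls were neutral control wells without compound for no effect and CRF at EC100 for full effect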
HNF4A DNA FP = change in binding of human HNF4 alpha to DNA | P41235 | 360,000 tested, 0.3% active | AID 1224865 | activity change, % at 10 µM | HNF4a-FITC DNA binding, fluorescence polarization, 1 h; in the data active means activity change above about 30%, passing the limit was not always enough
Target sequence (P41235 whole entry, looked up): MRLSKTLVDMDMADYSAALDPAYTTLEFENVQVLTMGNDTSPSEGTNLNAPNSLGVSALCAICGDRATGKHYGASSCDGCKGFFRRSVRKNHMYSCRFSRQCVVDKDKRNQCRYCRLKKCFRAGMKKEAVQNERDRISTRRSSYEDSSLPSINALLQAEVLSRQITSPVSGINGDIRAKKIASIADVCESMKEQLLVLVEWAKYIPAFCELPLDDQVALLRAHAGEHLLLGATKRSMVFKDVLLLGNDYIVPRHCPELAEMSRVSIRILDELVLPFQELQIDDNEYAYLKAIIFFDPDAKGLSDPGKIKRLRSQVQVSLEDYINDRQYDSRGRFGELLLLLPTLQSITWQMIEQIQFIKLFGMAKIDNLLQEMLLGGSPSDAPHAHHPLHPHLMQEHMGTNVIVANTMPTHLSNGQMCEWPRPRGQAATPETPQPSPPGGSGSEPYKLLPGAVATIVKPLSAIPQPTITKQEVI
IDE inh confirm = cellular human IDE inhibition, confirmation. shares compounds with IDE inh. HEK cells, FAbetaB cleavage, fluorescence polarization. inhibition, % at 5.59 µM. 1,200 tested, 51% active;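 active means mean inhibition across triplicate wells above the cutoff set by the earlier primary insulin-degrading enzyme screen, cut at about 16% in these data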;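 further: 0% = DMSO wells and 100% = 60 µM reference IDE inhibitor Ii1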
HEK cytotox = HEK cell cytotoxicity, counter-screen for IDE inhibitors. shares compounds with IDE inh. HEK293 cytotoxicity, ATP luminescence. inhibition, % at 5.59 µM. 1,200 tested, 28% active. AID 449730; in the data active means inhibition above about 22%;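 further: 0% = vehicle wells and 100% = reference cytotoxic drug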
IDE FP artifact = counter-screen for IDE inhibitors: fluorescent artifacts. 30 tested, under 10 active. AID 588718. FP counterscreen for fluorescent artifacts, IDE probe project. IC50, µM. shares compounds with IDE inh; call rule not given here
Starred values were filed as active, the others as inactive; . = no result shown.

SMILES | TPT1 inh | IDE act | IDE inh | CRFBP-R2 agonist | HNF4A DNA FP | IDE inh confirm | HEK cytotox | others
ClC(Cl)(c1nnnn1-c1ccccc1)c1nnnn1-c1ccccc1 | 0.3 | -25.6 | 59.5* | 32.1 | 0.7 | 9.7 | 120.8*
CC1CC(C)CN(C(=O)COC(=O)CCC(=O)c2cccs2)C1 (configuration not stated) | . | 8.0 | 8.1 | 0.8 | -3.4 | . | .
O=C(Nc1cccc(S(=O)(=O)N2CCCCC2)c1)C1=NN(c2ccccc2)C(=O)CC1 | . | -0.1 | 2.2 | -1.4 | -1.9 | . | .
CC1=C(C(=O)N2CCOCC2)CC(CC(=O)NC2CCCCC2)C(=O)N1Cc1ccc(F)cc1 (configuration not stated) | . | . | . | -0.2 | -3.0 | . | .
C=CCNC(=O)c1cccc2c1C(=O)c1ccc(N3CCCC3)cc1S2(=O)=O | . | -7.2 | 7.4 | 17.3 | 64.8 | . | .
COc1ccc(CCNc2nc3ccccc3n3nnnc23)cc1OC | -11.6 | 5.9 | 3.6 | 7.2 | -4.1 | . | .
COc1ccc(C(=O)NCc2ccc(N3CCN(C(=O)OC(C)(C)C)CC3)cc2)cc1 | -3.1 | 0.8 | 2.4 | -2.6 | -3.5 | . | .
O=C(NCc1ccccn1)c1cc(-c2ccc(Cl)cc2)oc1C(F)(F)F | -3.2 | . | 16.5* | -5.7 | 3.0 | -0.2 | 8.6
COc1ccc(CNC(=O)N2CCN(c3cccc(C)c3C)CC2)cc1OC | -2.9 | -0.8 | 17.5* | -1.5 | 2.1 | 6.2 | 13.1
COc1ccc(C(=O)C=Cc2ccc3c(c2)OCO3)cc1OC | . | . | . | -1.6 | -0.3 | . | .
CCN1C(=O)/C(=C/C=C2/Sc3ccc4ccccc4c3N2CCO)SC1=S | 8.5 | -6.2 | 23.6* | -2.0 | 19.4 | 8.8 | 13.4
Cc1cccc(N2CCN(C(=O)NCc3ccc(F)cc3)CC2)c1C | -0.6 | 0.0 | 2.9 | 0.2 | 3.6 | . | .
Cc1ccc(S(=O)(=O)N2CCOCC2)cc1NC(=O)COC(=O)CNC(=O)c1ccc(Oc2ccccc2)cc1 | -5.6 | -12.4 | 16.7* | -1.7 | -2.1 | 6.0 | 12.6
NC(CCc1ccccc1)c1csc(Nc2nncc3ccccc23)n1 (configuration not stated) | . | . | . | . | 0.3 | . | .
COc1cccc(NC(=O)N2CCN(c3ccc(C(F)(F)F)cn3)CC2)c1 | -2.4 | -6.5 | 18.1* | -4.0 | -1.9 | 8.2 | 26.1*
O=C(Cn1nc(-c2ccccc2)c2ccccc2c1=O)NCCO | 0.9 | 4.5 | -1.0 | -0.7 | -2.5 | . | .
CC(=O)Nc1ccc(Nc2c3c4c(cccc4n(C)c2=O)C(=O)c2ccccc2-3)cc1 | -72.7 | 5.8 | 3.4 | 31.2 | -126.3 | . | .
O=C(Nc1ccc(C(F)(F)F)cc1Cl)c1ccc(Cn2cc(Br)cn2)o1 | 1.0 | -12.3 | 16.7* | 1.2 | 3.1 | 11.1 | 11.5
O=C(CCC1N=C2c3ccccc3N=C(SCc3ccccc3Cl)N2C1=O)NCc1ccco1 (configuration not stated) | -0.7 | -0.3 | 21.2* | 0.6 | -0.2 | 2.4 | 18.9
CC(Sc1nnc(-c2cccnc2)n1-c1ccccc1F)C(=O)N1CCCc2ccccc21 (configuration not stated) | -0.3 | . | 21.7* | . | . | 16.2* | 8.0 | IDE FP artifact=>54.7
CCNc1c2c3c(cccc3n(C)c1=O)C(=O)c1ccccc1-2 | -51.6 | . | 61.7* | 179.2* | . | 26.3* | 16.6
C[C@@H]1C=C(C(=O)NCc2nc3ccccc3[nH]2)O[C@H](OCCCCO)C1 | 4.7 | -4.5 | 17.0* | -1.1 | -4.0 | 3.0 | 13.3
Cc1ccc(/C=C2/SC(=O)N(CC(=O)N3CCOCC3)C2=O)s1 | 10.5 | -0.1 | 7.6 | 0.1 | 26.0 | . | .
S=C(NCCCN1CCOCC1)N1CCN(c2nc(-c3ccccc3)cs2)CC1 | 0.8 | -6.2 | 22.7* | -0.8 | 2.0 | 2.1 | 26.9*
COc1cc(/C=C2\SC(=Nc3ccc(O)cc3)NC2=O)cc(OC)c1O | 16.9 | -65.4 | 128.2* | 28.5 | 8.1 | 152.2* | 19.2
SMILES | TPT1 inh | IDE act | IDE inh | CRFBP-R2 agonist | HNF4A DNA FP | IDE inh confirm | HEK cytotox | others
COC(=O)[C@@]12C[C@@H](CC(=O)NCc3ccc(C)o3)C(=O)N(Cc3ccc4c(c3)OCO4)C1=CCC(C)(C)C2 | . | . | . | . | 0.5 | . | .
Cc1ccc(N2C(=O)c3cccc4c([N+](=O)[O-])ccc(c34)C2=O)c2cccnc12 | 8.1 | 4.5 | 0.8 | 4.5 | -9.0 | . | .
O=C(NCC1CCCO1)c1cccc2c1C(=O)c1ccc(N3CCC(Cc4ccccc4)CC3)cc1S2(=O)=O (configuration not stated) | . | -44.2 | 50.3* | 83.4* | 62.4 | 83.0* | 50.0*
Cc1cc(C(=O)N2CCN(c3ccc(C(F)(F)F)cn3)CC2)c(C)o1 | -4.3 | -17.7 | 16.9* | -4.4 | 6.2 | 2.2 | 21.5
CN1CCN(C(=O)CCN2C(=O)/C(=C/c3cccc(Br)c3)SC2=S)CC1 | -2.6 | -0.1 | 19.1* | -1.0 | 2.4 | 1.6 | 56.0*
COc1cc(-c2cc(=O)c3ccccc3o2)ccc1O | -1.8 | -21.5 | 24.6* | -2.2 | 4.0 | 23.6* | 17.3
S=C(NCCCN1CCOCC1)N1CCN(c2ccccc2)CC1 | -1.3 | 1.5 | -1.1 | 0.1 | 9.2 | . | .
COc1ccc2[nH]c3c(=O)n(/N=C/c4ccc(OC)c(CN5CCCC5)c4)c(C)nc3c2c1 | 3.0 | -8.7 | 17.4* | -1.9 | 7.1 | 4.7 | 13.3
COC(=O)Cn1cnc2c(oc3ccccc32)c1=O | 2.1 | 6.9 | 0.4 | 0.7 | 0.1 | . | .
Cc1c(C(=O)C(=O)N2CC=C(c3ccccc3)CC2)c2ccccc2n1C | -1.5 | -2.4 | 16.1* | -0.8 | 0.2 | 2.0 | 54.6*
S=c1[nH]nc(Nc2cccc(Cl)c2)s1 | 0.2 | -1.1 | 17.0* | -0.1 | 0.6 | 5.8 | 6.3
COc1ccccc1/C=C/C(=O)c1ccc(Cl)cc1 | -1.5 | 4.1 | -7.3 | -7.5 | 7.6 | . | .
C=CCOc1ccc(Br)cc1/C=C1/SC(=Nc2ccc(C(=O)O)cc2)NC1=O | . | 1.2 | . | -1.9 | -2.5 | . | .
N#C/C(=C\c1ccc(O)c(O)c1)C(=O)NCCc1ccccc1 | 4.2 | -12.7 | 15.7 | -1.6 | -2.6 | . | .
CCOC(=O)c1cnc(-n2nc(C)cc2C)nc1NCc1ccccc1 | 3.5 | 6.0 | 1.4 | 0.3 | 2.7 | . | .
CN1CCN(S(=O)(=O)c2cccc(C(=O)N(Cc3nnc(-c4ccccc4Cl)o3)C3CC3)c2)CC1 | -0.7 | 3.5 | 1.0 | -2.4 | 2.3 | . | .
Cc1ccc(NC(=O)c2ccc(NCCN)c([N+](=O)[O-])c2)cc1Cl | -0.7 | -3.7 | 1.2 | -1.6 | 8.1 | . | .
C#CCOCCOCCOCCNc1nc(N2CCN(C(=O)CCCCCCCCCCNC(=O)[C@H](CCCCN)n3cc(C)nn3)CC2)nc(N2CCN(C(=O)CCCCCCCCCCNC(=O)[C@H](CCCN=C(N)N)n3cc(C[C@@H](C)CC)nn3)CC2)n1 | -0.4 | . | 4.0 | 33.3 | . | . | .
CS(=O)(=O)N1N=C(c2ccccc2)CC1c1ccc2c(c1)OCO2 (configuration not stated) | 3.2 | -11.8 | 13.2 | 2.2 | 155.7 | . | .
